Test results taken from the supplement of paper PMC10849652.
About 8,800 targets were measured; listed, in parts, are those with a hit and a random draw of the rest. About 0.5% of all pairs of compound and target were hits. Unmarked numbers belong to inactive results.

What was measured:
Experiment in all cases: log2 fold change, soluble protein after heating vs DMSO (PISA); higher = thermal stabilisation; K562 lysate, 10 uM; active = over 0.2 and 3.5 SD of the protein, either way, in both replicates (recomputed)
[1] = compound: C1=CC=C(C=C1)[C@H](COC2=CC3=C(C=C2)NC(=O)N3)NC(=O)C4=CC=CN(C4=O)CC5=CC(=C(C=C5)F)F
Method in brief: (§1)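 Log-two fold change in thermal stability relative to solvent controls is reported from duplicates. For each sample, crude K562 extract from dounce-homogenised pellets in PBS pH 7.4 with 1 mM MgCl2, at 1 mg/mL protein, was treated with 10 μM compound for 30 min. Aliquots heated for 3 min across 48°C-58°C were pooled, brought to 0.5% NP-40 at 4°C and cleared at 21,000xg for 90 min. The supernatant was quantified by TMTpro 16plex LC-MS/MS with channel sums equalised.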

[2] = compound: CC1=C(SC2=C1C(=N[C@H](C3=NN=C(N32)C)CC(=O)N)C4=CC=C(C=C4)Cl)C
Method in brief: as §1

[3] = compound: CC1=C2C(=CC=C1)N=C(N(C2=O)C3=CC=CC=C3C)CN4C=NC5=C(N=CN=C54)N
Method in brief: as §1

[4] = compound: Cc1sc2c(c1C)C(c1ccc(Cl)cc1)=N[C@@H](CC(=O)OC(C)(C)C)c1nnc(C)n1-2
Method in brief: as §1

[5] = compound: c1ccc([C@@H]2C[C@H]2NC2CCNCC2)cc1
Method in brief: as §1

Sequence of UniProt O94905 (O94905 whole entry, looked up): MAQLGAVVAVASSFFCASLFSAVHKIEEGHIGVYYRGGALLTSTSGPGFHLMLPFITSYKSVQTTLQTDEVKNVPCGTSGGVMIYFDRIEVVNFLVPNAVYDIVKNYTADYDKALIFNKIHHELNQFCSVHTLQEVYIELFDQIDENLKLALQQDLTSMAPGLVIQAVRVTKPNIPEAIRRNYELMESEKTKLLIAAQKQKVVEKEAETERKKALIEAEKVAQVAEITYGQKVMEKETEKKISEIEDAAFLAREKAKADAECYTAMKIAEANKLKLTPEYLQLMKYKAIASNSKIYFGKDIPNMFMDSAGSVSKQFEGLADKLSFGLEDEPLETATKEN
Sequence of UniProt P49356 (P49356 whole entry, looked up): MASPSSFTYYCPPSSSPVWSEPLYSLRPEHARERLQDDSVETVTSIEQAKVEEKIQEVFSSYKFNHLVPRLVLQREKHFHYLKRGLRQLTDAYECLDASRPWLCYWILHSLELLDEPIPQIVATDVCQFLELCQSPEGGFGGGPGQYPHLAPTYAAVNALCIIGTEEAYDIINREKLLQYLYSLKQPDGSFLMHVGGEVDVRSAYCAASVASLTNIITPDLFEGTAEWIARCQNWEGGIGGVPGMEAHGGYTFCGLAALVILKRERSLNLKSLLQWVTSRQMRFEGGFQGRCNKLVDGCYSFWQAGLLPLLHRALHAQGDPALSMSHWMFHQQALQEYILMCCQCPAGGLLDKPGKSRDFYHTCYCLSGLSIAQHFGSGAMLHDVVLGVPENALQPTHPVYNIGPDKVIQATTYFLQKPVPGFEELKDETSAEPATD
Sequence of UniProt Q9UK97 (Q9UK97 whole entry, looked up): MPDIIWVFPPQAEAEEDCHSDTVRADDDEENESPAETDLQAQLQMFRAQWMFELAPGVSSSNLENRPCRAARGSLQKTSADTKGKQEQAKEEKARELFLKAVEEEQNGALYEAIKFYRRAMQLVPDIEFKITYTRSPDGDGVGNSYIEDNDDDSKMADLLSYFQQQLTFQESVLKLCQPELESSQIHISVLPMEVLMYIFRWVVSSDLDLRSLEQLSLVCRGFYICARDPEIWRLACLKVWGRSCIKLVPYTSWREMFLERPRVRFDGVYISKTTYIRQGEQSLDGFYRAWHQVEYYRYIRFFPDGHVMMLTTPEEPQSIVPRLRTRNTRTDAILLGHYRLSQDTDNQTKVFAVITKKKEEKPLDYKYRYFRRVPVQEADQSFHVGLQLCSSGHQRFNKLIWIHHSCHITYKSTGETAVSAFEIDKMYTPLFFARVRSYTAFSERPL
Sequence of UniProt Q5SZK8 (Q5SZK8 whole entry, looked up): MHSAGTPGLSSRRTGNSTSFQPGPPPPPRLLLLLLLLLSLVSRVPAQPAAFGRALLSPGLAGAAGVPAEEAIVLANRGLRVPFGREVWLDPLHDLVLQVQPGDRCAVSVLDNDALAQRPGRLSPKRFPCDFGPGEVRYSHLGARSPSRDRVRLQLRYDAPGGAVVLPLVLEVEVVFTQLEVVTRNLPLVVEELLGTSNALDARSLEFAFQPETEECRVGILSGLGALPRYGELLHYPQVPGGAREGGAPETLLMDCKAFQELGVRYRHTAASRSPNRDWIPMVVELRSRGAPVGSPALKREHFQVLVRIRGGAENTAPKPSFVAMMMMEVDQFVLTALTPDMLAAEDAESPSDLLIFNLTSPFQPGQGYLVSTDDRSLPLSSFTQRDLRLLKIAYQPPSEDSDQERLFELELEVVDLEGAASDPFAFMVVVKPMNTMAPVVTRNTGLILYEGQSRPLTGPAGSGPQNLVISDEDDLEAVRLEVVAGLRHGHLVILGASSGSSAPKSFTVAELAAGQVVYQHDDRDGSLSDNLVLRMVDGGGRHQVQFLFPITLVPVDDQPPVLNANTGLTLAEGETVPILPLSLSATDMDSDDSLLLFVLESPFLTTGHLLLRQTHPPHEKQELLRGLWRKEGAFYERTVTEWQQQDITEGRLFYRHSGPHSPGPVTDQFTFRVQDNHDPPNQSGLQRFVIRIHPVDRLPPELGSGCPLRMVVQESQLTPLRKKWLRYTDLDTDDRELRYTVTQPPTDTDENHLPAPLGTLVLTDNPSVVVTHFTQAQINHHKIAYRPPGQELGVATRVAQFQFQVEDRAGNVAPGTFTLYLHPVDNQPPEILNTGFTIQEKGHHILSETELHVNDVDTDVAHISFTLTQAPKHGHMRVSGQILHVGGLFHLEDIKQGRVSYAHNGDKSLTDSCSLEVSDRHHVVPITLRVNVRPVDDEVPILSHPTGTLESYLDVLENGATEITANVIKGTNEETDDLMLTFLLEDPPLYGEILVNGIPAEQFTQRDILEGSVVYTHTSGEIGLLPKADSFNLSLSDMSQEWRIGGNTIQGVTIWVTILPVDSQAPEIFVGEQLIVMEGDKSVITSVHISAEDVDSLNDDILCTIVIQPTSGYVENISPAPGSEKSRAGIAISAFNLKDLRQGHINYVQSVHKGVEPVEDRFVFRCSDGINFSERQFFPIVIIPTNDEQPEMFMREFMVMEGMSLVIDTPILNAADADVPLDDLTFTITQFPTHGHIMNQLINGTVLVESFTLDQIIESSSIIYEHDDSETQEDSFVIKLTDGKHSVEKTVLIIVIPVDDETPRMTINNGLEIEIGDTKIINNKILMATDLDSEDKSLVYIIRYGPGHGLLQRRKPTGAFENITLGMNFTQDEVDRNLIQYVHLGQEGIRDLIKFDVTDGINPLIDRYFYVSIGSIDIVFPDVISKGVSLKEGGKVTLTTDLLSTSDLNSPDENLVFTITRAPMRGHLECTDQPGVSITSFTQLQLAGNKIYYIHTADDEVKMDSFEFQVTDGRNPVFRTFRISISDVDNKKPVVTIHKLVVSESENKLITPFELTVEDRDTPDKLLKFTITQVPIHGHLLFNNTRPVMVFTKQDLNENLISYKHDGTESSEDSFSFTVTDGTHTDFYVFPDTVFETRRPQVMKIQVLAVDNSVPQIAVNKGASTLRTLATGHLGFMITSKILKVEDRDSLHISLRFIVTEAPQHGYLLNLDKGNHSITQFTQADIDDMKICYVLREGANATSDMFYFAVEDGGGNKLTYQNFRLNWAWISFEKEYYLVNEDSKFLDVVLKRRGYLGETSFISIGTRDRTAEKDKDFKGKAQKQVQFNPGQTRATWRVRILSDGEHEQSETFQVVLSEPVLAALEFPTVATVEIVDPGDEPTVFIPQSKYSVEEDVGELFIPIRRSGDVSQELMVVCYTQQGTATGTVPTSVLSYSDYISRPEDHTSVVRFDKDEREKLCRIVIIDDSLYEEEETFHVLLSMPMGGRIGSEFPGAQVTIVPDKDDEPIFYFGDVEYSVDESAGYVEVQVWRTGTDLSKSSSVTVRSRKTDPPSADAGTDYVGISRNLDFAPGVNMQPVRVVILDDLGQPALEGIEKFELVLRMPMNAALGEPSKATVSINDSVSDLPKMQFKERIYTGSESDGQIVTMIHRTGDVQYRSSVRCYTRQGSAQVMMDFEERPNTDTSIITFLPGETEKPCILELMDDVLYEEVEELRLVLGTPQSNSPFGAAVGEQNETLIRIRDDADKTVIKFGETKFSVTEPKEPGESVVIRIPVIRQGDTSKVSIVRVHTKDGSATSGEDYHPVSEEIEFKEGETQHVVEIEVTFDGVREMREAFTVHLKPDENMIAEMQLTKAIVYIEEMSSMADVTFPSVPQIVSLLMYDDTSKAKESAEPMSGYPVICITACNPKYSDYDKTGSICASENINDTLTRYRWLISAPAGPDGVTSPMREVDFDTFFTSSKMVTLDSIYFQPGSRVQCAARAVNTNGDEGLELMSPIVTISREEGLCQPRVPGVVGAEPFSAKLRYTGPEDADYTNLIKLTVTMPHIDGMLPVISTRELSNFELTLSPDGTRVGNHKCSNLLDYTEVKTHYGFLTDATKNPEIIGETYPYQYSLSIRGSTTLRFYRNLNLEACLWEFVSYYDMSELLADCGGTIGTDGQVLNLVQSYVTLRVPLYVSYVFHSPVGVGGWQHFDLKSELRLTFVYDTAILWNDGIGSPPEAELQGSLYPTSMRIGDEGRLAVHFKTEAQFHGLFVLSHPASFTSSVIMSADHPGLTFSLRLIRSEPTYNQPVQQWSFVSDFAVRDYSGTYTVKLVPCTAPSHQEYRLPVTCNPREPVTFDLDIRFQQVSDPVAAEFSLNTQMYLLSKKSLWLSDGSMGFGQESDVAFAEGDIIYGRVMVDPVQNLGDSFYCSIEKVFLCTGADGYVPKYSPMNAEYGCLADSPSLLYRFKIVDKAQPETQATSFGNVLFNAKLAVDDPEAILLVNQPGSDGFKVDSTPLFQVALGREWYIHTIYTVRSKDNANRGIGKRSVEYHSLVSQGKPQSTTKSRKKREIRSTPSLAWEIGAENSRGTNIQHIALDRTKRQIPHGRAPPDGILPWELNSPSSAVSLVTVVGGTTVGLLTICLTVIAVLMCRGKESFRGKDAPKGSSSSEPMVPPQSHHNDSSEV
Sequence of UniProt Q9NRY5 (Q9NRY5 whole entry, looked up): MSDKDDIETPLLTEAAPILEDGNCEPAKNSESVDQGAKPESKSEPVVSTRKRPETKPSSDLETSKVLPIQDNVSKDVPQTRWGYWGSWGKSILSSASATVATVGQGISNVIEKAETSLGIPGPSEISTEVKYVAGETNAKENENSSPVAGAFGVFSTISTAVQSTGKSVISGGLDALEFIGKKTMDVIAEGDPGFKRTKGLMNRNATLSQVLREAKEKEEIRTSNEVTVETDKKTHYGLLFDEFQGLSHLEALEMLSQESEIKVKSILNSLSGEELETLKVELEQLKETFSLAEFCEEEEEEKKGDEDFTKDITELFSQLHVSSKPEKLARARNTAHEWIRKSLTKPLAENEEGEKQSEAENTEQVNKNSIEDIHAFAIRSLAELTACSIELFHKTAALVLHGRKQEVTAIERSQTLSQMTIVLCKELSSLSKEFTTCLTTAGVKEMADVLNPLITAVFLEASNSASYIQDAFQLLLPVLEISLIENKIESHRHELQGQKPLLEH
Sequence of UniProt P62942 (P62942 whole entry, looked up): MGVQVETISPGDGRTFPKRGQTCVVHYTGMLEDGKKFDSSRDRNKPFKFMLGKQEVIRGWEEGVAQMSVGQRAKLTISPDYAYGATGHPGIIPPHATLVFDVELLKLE

Target | log2 fold change [1] | log2 fold change [2] | log2 fold change [3] | log2 fold change [4] | log2 fold change [5]
ELAVL1 isoform 2 (UniProt Q15717) | -0.038 | 0 | -0.017 | 0.066 | 0.052
FBLL1 (UniProt A6NHQ2) | -0.017 | 0.013 | 0.037 | -0.002 | -0.062
FAM118B (UniProt Q9BPY3) | -0.025 | -0.062 | -0.01 | -0.018 | 0.01
FIBP (UniProt O43427) | -0.018 | 0 | -0.044 | -0.027 | -0.002
FXR2 (UniProt P51116) | -0.021 | -0.011 | 0.032 | -0.014 | 0.054
ERLIN2 (UniProt O94905) | 0.009 | -0.007 | 0.016 | -0.126 | 0.143
EFCAB14 (UniProt O75071) | 0.099 | -0.074 | 0.088 | -0.014 | 0.013
DSTN (UniProt P60981) | 0.043 | -0.051 | -0.016 | 0.018 | -0.06
DTL (UniProt Q9NZJ0) | 0.033 | 0.038 | 0.089 | -0.032 | -0.01
EXOC2 (UniProt Q96KP1) | -0.01 | -0.018 | -0.013 | -0.019 | 0.063
FIG4 (UniProt Q92562) | -0.107 | -0.108 | 0.037 | 0.039 | -0.037
EIF2B3 (UniProt Q9NR50) | -0.047 | 0.008 | -0.01 | 0.004 | 0.107
FXR1 (UniProt P51114) | -0.028 | -0.016 | -0.009 | 0.04 | 0.027
GIGYF2 (UniProt Q6Y7W6) | 0.047 | -0.054 | 0.011 | -0.076 | 0.033
FAM114A2 (UniProt Q9NRY5) | 0.073 | -0.002 | -0.027 | 0.019 | 0.035
GCLM (UniProt P48507) | 0.01 | -0.041 | 0.02 | 0.008 | 0.006
FECH isoform 2 (UniProt P22830) | 0.06 | -0.101 | -0.126 | -0.229 | -0.092
GEMIN2 (UniProt O14893) | -0.009 | 0.01 | -0.023 | 0.015 | -0.043
EED, A0A5F9ZI63 | 0.022 | -0.01 | 0.027 | -0.007 | -0.011
FYB1 isoform 3 (UniProt O15117) | 0.011 | 0.039 | 0.095 | 0.008 | 0.051
FAM83A (UniProt Q86UY5) | 0.065 | -0.023 | 0.063 | 0.11 | -0.039
DUS2 (UniProt Q9NX74) | 0.037 | 0.018 | -0.018 | 0.055 | 0.116
EAPP (UniProt Q56P03) | 0.008 | 0.048 | 0.137 | 0.029 | -0.079

Target | log2 fold change [1] | log2 fold change [2] | log2 fold change [3] | log2 fold change [4] | log2 fold change [5]
ERI1 (UniProt Q8IV48) | 0.071 | -0.061 | -0.022 | -0.015 | 0.056
GBF1 (UniProt Q92538) | -0.044 | 0 | 0.005 | 0.016 | 0.011
ENY2 (UniProt Q9NPA8) | 0.033 | -0.001 | -0.162 | 0.117 | 0.386
FLAD1 (UniProt Q8NFF5) | 0.006 | 0.032 | 0.011 | 0.017 | 0.022
FBXO9 (UniProt Q9UK97) | -0.07 | -0.112 | -0.002 | 0.089 | 0.095
FNBP1L (UniProt Q5T0N5) | -0.082 | -0.009 | 0.012 | -0.032 | 0.029
GAPDH (UniProt P04406) | 0.004 | 0.008 | -0.018 | 0.008 | 0.052
EPRS (UniProt P07814) | -0.005 | 0.002 | 0.003 | 0.043 | 0.016
FDFT1 (UniProt P37268) | -0.045 | 0.268 (active) | 0 | 0.107 | -0.047
EP400 isoform 5 (UniProt Q96L91) | -0.008 | 0.024 | -0.014 | 0.06 | 0.016
ENO2 (UniProt P09104) | 0.019 | -0.122 | 0.037 | -0.009 | -0.153
FREM2 (UniProt Q5SZK8) | 0 | 0.074 | 0.003 | -0.133 | -0.212
GFPT1 (UniProt Q06210) | -0.021 | -0.001 | 0.021 | 0.019 | 0.058
DYNC1I2 isoform 2 (UniProt Q13409) | -0.011 | 0.253 | -0.005 | 0.082 | 0.155
EIF3I (UniProt Q13347) | -0.038 | 0.022 | 0.01 | 0.019 | 0.033
FKBP1A (UniProt P62942) | 0.011 | -0.134 | -0.069 | -0.01 | -0.214
EMC7 (UniProt Q9NPA0) | 0.01 | 0.02 | 0.024 | 0.005 | -0.141
FAM98A (UniProt Q8NCA5) | 0.017 | 0.002 | -0.048 | 0.016 | 0.02
FNTB (UniProt P49356) | 0.023 | 0.135 | 0.015 | -0.008 | 0.038
EEFSEC (UniProt P57772) | -0.033 | -0.003 | 0.009 | -0.003 | 0.015
EXOC5 (UniProt O00471) | -0.065 | -0.002 | 0.068 | -0.023 | 0.035
GCDH (UniProt Q92947) | 0.034 | -0.032 | -0.022 | -0.008 | -0.004
FARSB (UniProt Q9NSD9) | -0.014 | 0.036 | -0.004 | 0.02 | 0.052
